Screening results deposited in PubChem BioAssay by several laboratories.
CYP2C9 inh – inhibitors of human CYP2C9 | 20% of 96,000 active | CYP2C9 Supersomes, luciferin-H conversion, luminescence | inhibition, % at 5 µM;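 active = blocking of liver enzyme CYP2C9 beyond about 50% at 5 µM, limit read from the data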
Target sequence (P11712 whole entry, looked up): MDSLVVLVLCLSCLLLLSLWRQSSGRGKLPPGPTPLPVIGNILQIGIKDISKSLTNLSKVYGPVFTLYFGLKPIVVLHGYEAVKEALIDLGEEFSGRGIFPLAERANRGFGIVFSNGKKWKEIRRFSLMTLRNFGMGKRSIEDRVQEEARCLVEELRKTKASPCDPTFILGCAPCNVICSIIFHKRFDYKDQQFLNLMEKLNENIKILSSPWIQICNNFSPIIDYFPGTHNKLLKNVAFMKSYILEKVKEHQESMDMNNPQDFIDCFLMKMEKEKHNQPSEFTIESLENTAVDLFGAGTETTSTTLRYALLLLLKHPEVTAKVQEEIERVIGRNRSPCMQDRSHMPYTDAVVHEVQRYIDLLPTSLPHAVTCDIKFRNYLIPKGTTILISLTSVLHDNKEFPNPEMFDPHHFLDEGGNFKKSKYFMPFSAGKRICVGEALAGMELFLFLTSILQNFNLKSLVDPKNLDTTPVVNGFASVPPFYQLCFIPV
CYP2C9 act – CYP2C9 (human) activation; recombinant CYP2C9, luciferin-H conversion, luminescence; active compounds read high; factor 1 = untreated enzyme, 0 = blocked; P11712; 1.4% of 96,000 active; activation factor at 5 µM; AID 1024;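 active = activation factor of 2 or more for CYP2C9 at a 5 µM dose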
CYP2C19 activ – activators of human cytochrome P450 2C19 | P33261 | activation factor at 5 µM | 96,000 tested, under 10 active | recombinant CYP2C19, luciferin-H EGE luminescence; active compounds read high; 0 = fully inhibited enzyme, 1 = untreated enzyme;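 active = activation factor of at least 2 at 5 µM in the primary screen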
sEH act – soluble epoxide hydrolase (human) activation; P34913; purified human sEH enzymatic activity, activator screen; activation, % at 2 µM; 0.04% of 91,000 active; AID 717; in the data active = activation above about 37%
sEH inh – blocks human soluble epoxide hydrolase activity | P34913 | recombinant human sEH enzymatic activity assay | inhibition, % at 2 µM | 0.34% of 91,000 active | AID 707; in the data active = inhibition above about 80%
CYP2C19 inh – human CYP2C19 inhibition. CYP2C19 Supersomes, luciferin-H EGE luminescence, 30 min. inhibition, % at 5 µM. P33261. 21% of 96,000 active;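 active = CYP2C19 inhibition above a set limit at 5 µM in the primary screen, cut at about 50% in these data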
Of the large screens only hits and unclear results are named; the others gave an inactive call. Shown are actives, neighbours in structure and some others; about 27% of the full set was active somewhere.

CC(C)CCNC(=O)C1CCC(=O)N1C(C)C (stereo unspecified)	none
Clc1cccc(Cl)c1CSc1nnc(CN2CCOCC2)n1-c1ccccc1	none
O=C(CC(NS(=O)(=O)c1ccc(Cl)cc1)c1ccco1)NCc1cccnc1 (stereo unspecified)	CYP2C9 inh 70, CYP2C19 inh 88 (no result: sEH act, sEH inh)
CC(=O)NCCn1ccc2ccccc21	none
CCN(CC)C(=S)Sc1c(-c2ccccc2)c2cc(Cl)ccc2[nH]c1=O	none
Cc1nc(C(=O)Nc2ccc(Cl)cc2)nn1-c1ccc([N+](=O)[O-])cc1	none
CCCCC(=O)OCC(=O)c1[nH]c(C)c(C(=O)OCC)c1C	CYP2C9 inh 83
CCOC(=O)N1CCC(NC(=O)c2sc(-n3cccc3)nc2C)CC1	none
CC(=O)c1ccc(NC(=O)N[C@@H](CC(C)C)C(=O)O)cc1	none
O=[N+]([O-])c1ccc(Sc2nnnn2-c2ccccc2)c(Cl)c1	CYP2C9 inh 68, CYP2C19 inh 98
COc1ccc(N2C(=O)c3ccccc3NC2c2ccc(OC)c(CSc3ccccn3)c2)cc1 (stereo unspecified)	CYP2C9 inh 58
Cc1ccc(-n2c(=O)c3sccc3n(CC(=O)NCc3ccco3)c2=O)cc1F	none
O=C(Cn1ccsc1=NC(=O)C(F)(F)F)c1ccccc1	CYP2C19 inh 56.8
O=C(CCC1CCCC1)Nc1ccon1	none
Fc1ccccc1CSc1nnc(-c2cccs2)o1	CYP2C9 inh 80.1, CYP2C19 inh 85.1
Cc1cccc(C(=O)/C=C2/c3ccccc3CC(C)(C)N2C)c1	CYP2C9 inh 85, CYP2C19 inh 87
O=C(CSc1nnc(-c2ccccc2)n1-c1ccccc1)NCc1ccco1	none
CCOC(=O)Cn1c(S(=O)(=O)Cc2ccccc2Cl)nc(-c2ccccc2)c1-c1ccccc1	none
CCOC(=O)c1ccc(S(=O)(=O)N2CCN(C)CC2)cc1	none
COc1ccc(CNC(=O)CSc2nnc(C)s2)cc1	none (no result: sEH act, sEH inh)
Cc1ccc(C(=O)CC2(O)C(=O)N(Cc3ccc4c(c3)OCO4)c3ccccc32)cc1 (stereo unspecified)	CYP2C19 inh 53.9
COc1ccc(CC(=O)NC2CCN(Cc3nnnn3C(C)(C)C)CC2)cc1OC	none
COC(=O)c1sccc1NC(=O)c1cc2c(s1)CCCC2	CYP2C9 inh 61.2
COc1ccc(Nc2ncccc2C(=O)NCc2ccccc2)cc1	CYP2C9 inh 79, CYP2C19 inh 84
COc1ccccc1CNC(=O)C[n+]1ccccc1	none
O=C1CCN(C(=O)c2ccccc2)C2CCCCC12 (stereo unspecified)	none (no result: sEH act, sEH inh)
CC1=C(C(N)=O)C(c2ccccc2F)NC(=O)N1 (stereo unspecified)	CYP2C9 inh 53.2
CC(C)NC(=O)Cc1ccc(Br)cc1	none
CCCCNC(=O)c1ccc2c(c1)N(CC)C(=O)CS2	none (no result: sEH act, sEH inh)
Cc1ccc(C)c(N2CCN(S(=O)(=O)c3ccc4c(c3)OCCO4)CC2)c1	CYP2C9 inh 89.6, CYP2C19 inh 81.0
CCOC(=O)c1cnn2c(C(F)(F)F)cc(-c3ccccc3)nc12	CYP2C9 inh 53.9 (no result: sEH act, sEH inh)
Cc1ccccc1NC(=S)NC(NC(=O)c1ccccc1C)C(Cl)(Cl)Cl (stereo unspecified)	none
Cc1ccc(S(=O)(=O)c2ccc(C)cc2)cc1	none
CCOC(=O)c1c(C)[nH]c(C(=O)COC(=O)CSC)c1C	CYP2C9 inh 56
N#Cc1c2c(c(=S)n(-c3ccccc3)c1N)CCCC2	CYP2C9 inh 57
CCOC(=O)c1c(C)[nH]c(N=Nc2ccccc2C)c1C	CYP2C9 inh 95, CYP2C19 inh 83
O=C(c1cc(-c2ccc3c(c2)OCO3)on1)N1CCN(c2ccccc2)CC1	CYP2C9 inh 50 (no result: sEH act, sEH inh)
